# Assay results published in PubChem BioAssay.
# The source made the active and inactive calls.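 Rule for the calls, unless noted: active = inhibition of the reporter signal at or above 50%; inactive = inhibition below 50%.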
# Assays:
# [1] = inhibitors of TNFa-induced NFkB p65 translocation, primary screen, imaging, HUVEC, MLSMR starter and 10KST1 sets (AID 438;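 active = inhibition above 20% together with a positive visual image hit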;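 note: compound added about 3h40 before a 20 min TNFalpha stimulation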;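 for inhibition: signal is the nuclear over cytoplasmic p65 intensity ratio per well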); conditions: HUVEC TNFa-induced p65 nuclear translocation; cell count: measured here: nuclei count (cytotoxicity indicator), at 2.08 µM; inhibition: at 2 µM, stronger effect = higher value, 0% TNFa-plus-vehicle, 100% no-TNFa wells
# [2] = inhibitors of mutant huntingtin aggregation, primary screen, imaging, exon1htt(103Q)mCFP cells, high-content imaging (AID 483;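 active = visual image review flags a hit and inhibition of aggregation exceeds 20%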;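 note: compound exposure lasted 3 days before fixation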;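 for nuclei count: percent of the per-plate median nuclei count of sample wells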); conditions: exon1htt(103Q)mCFP cell line, aggregate imaging, at 2 µM; inhibition of aggregation: stronger effect = higher value; nuclei count: measured here: cell count, toxicity
# [3] = inhibitors of E-selectin induction by TNFa, primary screen, imaging, HUVEC, immunofluorescence, MLSMR starter and 10KST1 sets (AID 487;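 active = visually confirmed hit in the image check and inhibition above 20%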;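 for inhibition: signal is fraction of cell area covered by stained E-selectin grains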;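 for nuclei count: 100% = median nuclei count of all wells on the same plate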); conditions: HUVEC TNFalpha-induced E-selectin immunofluorescence imaging, at 2 µM; inhibition: stronger effect = higher value; nuclei count: measured here: cell number, toxicity
# [4] = target: Voltage-gated potassium channel subunit beta-2 (Rattus norvegicus) (UniProt P62483); assay: KvBeta enzyme negative modulators, primary screen, biochemical, NADPH fluorescence (AID 622;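 active = fluorescence slope higher than the sample average by over 3 SD, cut at about -0.22 in these data, passing the limit was not always enough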;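 note: slope of raw intensity against log time taken from 70 to 1610 s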); conditions: recombinant KvBeta, 4-cyanobenzaldehyde reduction, at 10 µM, stronger effect = higher value
# [5] = target: Voltage-gated potassium channel subunit beta-2 (Rattus norvegicus) (UniProt P62483); assay: KvBeta positive modulators, primary screen, biochemical, NADPH fluorescence (AID 623;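 active = NADPH fluorescence slope more negative than the mean of all samples by about 3 SD, 99.7% confidence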;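 note: fluorescence intensity change per second fitted from 20 to 320 s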); conditions: Recombinant KvBeta, NADPH fluorescence decrease slope, 10 min; at 10 µM; stronger effect = lower value
# [6] = target: Alpha-2C adrenergic receptor (Homo sapiens) (UniProt P18825); assay: modulators of alpha2C/GIRK thallium flux, primary screen, cell-based, HEK293 alpha2C/GIRK1/2 (AID 624;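 active = fluorescence slope after compound addition differing from the mean of all screened samples at 99.7% confidence, in either direction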;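 note: slope of fluorescence ratio to pre-addition baseline per second over 15 to 24 s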); conditions: thallium flux BTC fluorescence, at 10 µM, actives lie on both sides
# [7] = inhibitors of Sendai virus-induced IRF3 signaling, primary screen, TLR/RLR signaling modifier project, cell-based, Sendai virus stimulus, luciferase, 10K MLSCN set (AID 602276;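 active = inhibition at or above 50% at 10 µM; inactive = inhibition below 50%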;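 note: firefly luciferase from ISG56 promoter only with Renilla not read in this screen; 0% = Sendai virus plus DMSO and 100% = medium plus DMSO without virus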); conditions: HEK293 RL24 IRF3 luciferase reporter, at 10 µM, stronger effect = higher value
# [8] = inhibitors of poly I:C-induced TLR3 signaling, primary screen, cell-based, poly I:C stimulus, luciferase, 10K MLSCN set (AID 602277); conditions: HEK293-TLR3 RL24 IRF3 luciferase reporter, at 10 µM, stronger effect = higher value
# Voltage-gated potassium channel subunit beta-2 (Rattus norvegicus), sequence (P62483 whole entry, looked up): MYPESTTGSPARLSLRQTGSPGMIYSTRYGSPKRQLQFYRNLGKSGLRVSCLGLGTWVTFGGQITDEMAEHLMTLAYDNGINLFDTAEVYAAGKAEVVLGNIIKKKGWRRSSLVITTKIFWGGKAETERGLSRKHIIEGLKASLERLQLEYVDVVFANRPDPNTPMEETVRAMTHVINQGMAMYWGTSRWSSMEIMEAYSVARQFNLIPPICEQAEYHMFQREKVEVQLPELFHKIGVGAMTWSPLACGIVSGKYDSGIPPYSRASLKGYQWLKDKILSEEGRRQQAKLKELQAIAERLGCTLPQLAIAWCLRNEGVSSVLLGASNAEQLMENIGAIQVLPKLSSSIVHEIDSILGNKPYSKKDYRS
# Alpha-2C adrenergic receptor (Homo sapiens), sequence (P18825 whole entry, looked up): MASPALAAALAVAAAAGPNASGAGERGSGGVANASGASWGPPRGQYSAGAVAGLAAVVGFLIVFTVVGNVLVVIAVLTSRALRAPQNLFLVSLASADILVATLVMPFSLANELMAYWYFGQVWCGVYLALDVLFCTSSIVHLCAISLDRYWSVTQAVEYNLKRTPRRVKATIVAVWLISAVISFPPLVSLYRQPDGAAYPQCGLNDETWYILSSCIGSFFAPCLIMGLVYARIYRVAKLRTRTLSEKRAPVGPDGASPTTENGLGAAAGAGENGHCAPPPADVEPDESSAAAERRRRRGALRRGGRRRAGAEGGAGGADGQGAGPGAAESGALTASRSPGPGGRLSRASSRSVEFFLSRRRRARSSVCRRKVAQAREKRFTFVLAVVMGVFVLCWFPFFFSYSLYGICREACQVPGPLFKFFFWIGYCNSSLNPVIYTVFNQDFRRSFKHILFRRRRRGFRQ
Compound,cell count [1],inhibition [1],inhibition of aggregation [2],nuclei count [2] [%],inhibition [3],nuclei count [3] [%],fluorescence slope [4],NADPH fluorescence slope [5],slope [6],inhibition [7],inhibition [8]
O=C(Nc1cccc2ncccc12)c1ccc2c(c1)OCCO2,586,2.2% (inactive),11.1% (inactive),101,-8.1% (inactive),81.2,-0.46 (inactive),-4.6e-05 (inactive),0.00308 (inactive),-12.7% (inactive),-8.56% (inactive)
CCOc1ccc(OCC)c(NC(=O)CN2CCN(C(=O)c3ccco3)CC2)c1,554,-19.4% (inactive),-12.3% (inactive),122,-77.5% (inactive),102,-0.546 (inactive),1.9e-05 (inactive),0.00515 (inactive),-15.6% (inactive),-16.4% (inactive)
Cc1cc(C(=O)CSc2nc3ccccc3n2CCC#N)c(C)n1Cc1cccs1,440,10.6% (inactive),-70.3% (inactive),102,-412% (inactive),158,-0.32 (inactive),-4.6e-05 (inactive),0.00574 (inactive),20.7% (inactive),-7.47% (inactive)
COc1ccc(CCNC(=O)CN(c2ccccc2OC)S(C)(=O)=O)cc1,723,-3.4% (inactive),33.6% (inactive),87.7,-41.9% (inactive),98.4,-0.427 (inactive),-0.000127 (inactive),0.00571 (inactive),15.7% (inactive),27.5% (inactive)
Cc1ccc(S(=O)(=O)CCC(=O)Nc2ccc3c(c2)OCO3)cc1,666,-12.2% (inactive),-1.1% (inactive),131,-26.9% (inactive),115,-0.587 (inactive),-6.2e-05 (inactive),0.00603 (inactive),-0.686% (inactive),12.3% (inactive)
CCOc1ccc(/C=N/n2cnnc2)cc1,442,-2.2% (inactive),-4.7% (inactive),89.4,17.6% (inactive),117,-0.402 (inactive),-9.1e-05 (inactive),0.00521 (inactive),8.22% (inactive),20.1% (inactive)
CC1CCCN(c2ccc(C(=O)NCc3cccs3)cn2)C1 (stereo unspecified),632,-14.3% (inactive),-22.9% (inactive),112,-67.5% (inactive),139,-0.614 (inactive),-6.9e-06 (inactive),0.00612 (inactive),-37.8% (inactive),-71.3% (inactive)
COc1ccc(CNC(=O)C(c2ccco2)N(Cc2cccs2)C(=O)Cc2cccs2)cc1 (stereo unspecified),658,9.5% (inactive),-14.3% (inactive),107,-44.5% (inactive),105,-0.6 (inactive),-8.4e-06 (inactive),0.00565 (inactive),13.1% (inactive),28.3% (inactive)
CCOc1ccc2cc(C#N)c(SCC(=O)N3CCC(C)CC3)nc2c1,447,0.5% (inactive),6% (inactive),107,-92.8% (inactive),138,-0.242 (inactive),2.6e-06 (inactive),0.00566 (inactive),18.2% (inactive),7.14% (inactive)
CC1Cc2ccccc2N1C(=O)CSc1nc2ccccc2n1CC(=O)N1CCOCC1 (stereo unspecified),468,-0.5% (inactive),6.9% (inactive),111,-68.5% (inactive),110,-0.523 (inactive),-0.000178 (inactive),0.00303 (inactive),15.4% (inactive),2% (inactive)
COC(=O)CCC(NC(=O)c1cc(-c2ccc3c(c2)OCCO3)oc1C)C(=O)OC (stereo unspecified),320,20% (active),0.3% (inactive),104,13.3% (inactive),104,-0.48 (inactive),-3e-05 (inactive),0.00476 (inactive),-2.55% (inactive),-6.77% (inactive)
O=C(c1cccnc1NCc1ccccc1)N1CCOCC1,616,-26.5% (inactive),5.4% (inactive),114,-53.4% (inactive),116,-0.613 (inactive),2e-05 (inactive),0.00541 (inactive),-13.7% (inactive),-5.42% (inactive)
O=C(C1=C(O)C(=O)N(Cc2ccccc2)C1c1ccncc1)c1ccco1 (stereo unspecified),382,8.3% (inactive),-3.4% (inactive),116,-216% (inactive),143,-0.192 (inactive),2.5e-06 (inactive),0.0062 (inactive),-5.31% (inactive),2.12% (inactive)
COc1cc(Nc2cc(C)nc3ncnn23)cc(OC)c1OC,649,-6.3% (inactive),-4.4% (inactive),109,-23.8% (inactive),112,-0.56 (inactive),1.9e-05 (inactive),0.0068 (inactive),1.55% (inactive),31.7% (inactive)
O=S(=O)(c1ccc(S(=O)(=O)N(Cc2ccco2)Cc2ccccc2Cl)cc1)N1CCCC1,818,-6.1% (inactive),-2.8% (inactive),108,-38.1% (inactive),126,-0.587 (inactive),-3.1e-05 (inactive),0.00951 (inactive),8.74% (inactive),28% (inactive)
Cc1ccc2c(c1)-c1c(cnn1CC(=O)Nc1ccccc1N1CCN(C)CC1)CO2,521,-10.8% (inactive),-22% (inactive),66.8,-3.4% (inactive),108,-0.507 (inactive),-9e-06 (inactive),0.00599 (inactive),3.02% (inactive),7.29% (inactive)
CC(=O)C1=C(O)C(=O)N(C2CCCCC2)C1c1ccccc1 (stereo unspecified),467,-10.8% (inactive),-19.1% (inactive),104,-95.4% (inactive),176,-0.448 (inactive),-9.9e-06 (inactive),0.00562 (inactive),18.2% (inactive),15.5% (inactive)
O=c1c2[nH]c3cccc(Cl)c3c2ncn1CCN1CCCCC1,300,-2.8% (inactive),-4.9% (inactive),89,-0.5% (inactive),106,-0.618 (inactive),-2.5e-05 (inactive),0.00476 (inactive),16.5% (inactive),27.2% (inactive)
O=C(NC1CCCCC1)N(Cc1ccc(F)cc1)Cc1nc2ccccc2c(=O)[nH]1,348,1.1% (inactive),-22.3% (inactive),96.5,-71.7% (inactive),99,-0.333 (inactive),3.6e-06 (inactive),0.0032 (inactive),21% (inactive),29% (inactive)
COc1cccc(C2CC(c3ccc(C)cc3)Nc3nc(N)nn32)c1 (stereo unspecified),538,2.3% (inactive),23.1% (inactive),102,28% (inactive),101,-0.564 (inactive),4e-05 (inactive),0.0074 (inactive),-7.82% (inactive),16.6% (inactive)
COc1ccc(N(C)C(=O)CCS(=O)(=O)c2cccc3nonc23)cc1,704,-12.2% (inactive),0.8% (inactive),108,-32.3% (inactive),118,-0.488 (inactive),1.2e-05 (inactive),0.00576 (inactive),-4.78% (inactive),-38.6% (inactive)
Cc1ccc(CCP(=O)(O)CN2CCOCC2)cn1,380,5.9% (inactive),-2.2% (inactive),100,4.3% (inactive),95.2,-0.437 (inactive),3.3e-05 (inactive),0.00662 (inactive),-1.89% (inactive),33.2% (inactive)
O=C(CSc1nnc(-c2cccs2)o1)NCC1CN(Cc2ccccc2)CCO1 (stereo unspecified),669,7.8% (inactive),4.9% (inactive),92.2,-87.4% (inactive),140,-0.607 (inactive),-6.7e-06 (inactive),0.00563 (inactive),-0.491% (inactive),-12.1% (inactive)
Cc1cccc(NC(=O)c2oc3c(c2C)C(=O)CC(C)(C)C3)n1,256,-4% (inactive),-4.5% (inactive),90.8,-63.6% (inactive),93.5,-0.403 (inactive),-7.1e-05 (inactive),0.00548 (inactive),-18% (inactive),-30.8% (inactive)
Cc1cccc2c1N(CC(=O)OC(C)C)C(=O)C2=O,854,0% (inactive),-1.4% (inactive),105,-67.4% (inactive),121,-0.612 (inactive),-6.4e-06 (inactive),0.00621 (inactive),-2.09% (inactive),29% (inactive)
COc1ccc(OC)c(C2CC(=O)NC(SC)=C2C#N)c1 (stereo unspecified),662,-9.6% (inactive),-13.5% (inactive),114,-23.1% (inactive),117,-0.529 (inactive),-3.6e-05 (inactive),0.00545 (inactive),8.75% (inactive),29% (inactive)
